This is an account of results in PubChem BioAssay (NCI).

The panel holds about 83,000 compounds, 20% with a hit somewhere; the sample as a whole holds those more often.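 Assay: single dose, 48 h. Readout: percent growth (0 = no net growth; negative = cell death). Active: <10.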 Values without a mark were called inactive. Calls of active or inactive are those of the source.

The experiment concerns HL-60(TB) leukemia. Kind of experiment: NCI-60 one-dose screen, 48 h (100 = growth as untreated, 0 = no growth, -100 = all killed). To be noted: 10 µM unless noted.
`Cc1cc2nc(CC(=O)c3ccccc3)c(=O)[nH]c2cc1C`: the growth is 103%.

Consider `CN(C)c1ncnc2c1cnn2C`, for which the growth was 108%.

With `COc1cc2cc(c1Cl)N(C)C(=O)C[C@H](OC(=O)[C@H](C)N(C)C(C)=O)[C@]1(C)O[C@H]1[C@H](C)[C@@H]1C[C@@](O)(NC(=O)O1)[C@H](OC)C=C/C=C(\C)C2`, the growth is -25.6% (active).

As to `Cc1ccc(S(=O)(=O)Nn2c3c(cc(-c4nc5ccccc5s4)c2=O)CCCCCC3)cc1`, the growth was 102%.

Consider `Cn1c(=O)c2c(nc3n(-c4ccc(Cl)cc4Cl)c(Sc4nc(-c5ccccc5)c(C#N)c(=O)[nH]4)cn23)n(C)c1=O`, for which the growth was 76.5%.

Turning to `CN(C)CC(=O)c1ccc2cc(Br)c3ccccc3c2c1`, the growth is 53.4%.

Regarding `COc1ccc2nc(N/N=C(\C)c3ccccn3)cc(C)c2c1`, the growth was -64.7% (active).

For the compound `Cc1cc(C)c(S(=O)O)c(C)c1`, the growth was 102%.

As to `CN1C2CCC1/C(=C\c1ccc(F)cc1)C(=O)/C2=C/c1ccc(F)cc1`, the growth was 12.1%.

Turning to `COc1ccc(O)c(-c2cc(-c3ccc(Cl)cc3)c(C#N)c(=O)[nH]2)c1`, the growth was 65.2%.

With `CCCCCCCCCCCCC1CCC/C=C\CCC(=O)O1` (stereo not given), the growth was 88.6%.

Turning to `COc1ccccc1S(=O)(=O)Nc1ccc2c3c(cc(-c4ccoc4)nc13)C(=O)N2C`, the growth is 8.91% (active).

Take `S=C1SCN(CCc2ccccc2)CN1CCc1ccccc1`: the growth is 89.7%.

Consider `CCOC(=O)c1nc(Nc2ccc(C(C)=O)cc2)sc1C`, for which the growth was 95.5%.

As for `O=C(CCN1CCCC1)Nc1ccc2c(NCCCc3ccccc3)c3ccccc3nc2c1`, the growth was -55.6% (active).

In the case of `O=C(O)c1cccnc1Br`, the growth is 110%.

On to `C[C@@H]1N=C(c2ccc3ccccc3c2)Nc2nc3ccccn3c2C1=O`, for which the growth was -6.75% (active).

For `COc1cccc(-c2nc3sccn3c2-c2ccnc(NCCCNS(=O)(=O)c3ccc(Cl)cc3)c2)c1`, the growth is 27.4%.

For `COc1ccc(/C=C/C(=O)c2c(C)nc3ccccc3c2/C=C/c2ccccc2)cc1O`, the growth was 49.1%.

As for `CCCCCCCCCCCCCCCCCN`, the growth is 95.9%.

On to `COc1cccc(-c2nc3sccn3c2-c2ccnc(NCCNS(=O)(=O)c3cccc(Cl)c3)c2)c1`, for which the growth is 15.6%.

For the compound `Cc1cc(C(=O)Nc2ncc(Cc3cccc(C(F)(F)F)c3)s2)c2ccccc2n1`, the growth was -33.8% (active).

In the case of `N#C/C(=C\c1ccc(Br)cc1)c1cc2ccccc2[nH]1`, the growth was 98.2%.

`C=C(C)[C@@H]1CC[C@]2(C(=O)NC(C)=O)CC[C@]3(C)[C@H](CC[C@@H]4[C@@]5(C)CCCNC(C)(C)[C@@H]5CC[C@]43C)[C@@H]12`: the growth was -51.2% (active).

For `CCN1C(=S)N(CC)C2Nn3c(s/c(=C4\C(=O)N(C)c5ccccc54)c3=O)=NC21` (stereo not given), the growth is 6.45% (active).

Regarding `O=c1cc(NC2CCN(CCCc3ccccc3)CC2)c2cc(Cl)ccc2o1`, the growth was -7.02% (active).

With `O=C(O)c1ccc(-n2c(=O)c3ccccc3c3ccccc3c2=O)cc1`, the growth was 83.7%.

For `CCCN(CCSSCCNc1nc(N(C)O)nc(N(C)O)n1)c1nc(N(C)O)nc(N(C)O)n1`, the growth is 88%.

As to `COc1cc(C(=O)O/N=C(\N)Cc2cccc3ccccc23)cc(OC)c1OC`, the growth was -37.4% (active).

For the compound `CCOC(=O)c1c(NS(=O)(=O)c2ccc(C)cc2)sc2c1CCC1(C2)OCCO1`, the growth was 88.5%.

Turning to `O=C(Nc1ccccc1Cl)c1cnc2ccc(C3CCNCC3)cn12`, the growth was 103%.

Consider `CCOC(=O)c1cc(C(=O)c2cc(OC)cc(OC)c2)n2ncc3ccccc3c12`, for which the growth is -8.3% (active).

With `CS(=O)(=O)c1cccc(Nc2ncc3cc(-c4ccccc4Cl)ccc3n2)c1`, the growth was -8.46% (active).

As to `COC(=O)[C@H](Cc1cn(C)cn1)NC(=O)[C@@H](NC(=O)Nc1cc(C(F)(F)F)cc(C(F)(F)F)c1)C(C)(C)C`, the growth was -56.2% [100 µM] (active).

Consider `Cc1nc2cc(O)c(O)cc2cc1Oc1ccc(NC(=O)Nc2ccc(Cl)c(Cl)c2)cc1`, for which the growth is 96.8%.

Turning to `CC[C@]1(O)C[C@H]2CN(CCc3c([nH]c4ccccc34)C(C(=O)OC)(c3cc4c(cc3OC)N(C)[C@H]3[C@@](O)(C(=O)OC)[C@H](OC(C)=O)[C@]5(CC)[C@@H]6C[C@@H]6CN6CC[C@]43[C@@H]65)C2)C1` (stereo not given in full), the growth was -30.9% (active).

Consider `COc1ccc(CNc2ccc3nc(NC(=O)CN4CCCCCC4)sc3c2)cc1`, for which the growth was 47.4%.

`Oc1ccc(Cl)cc1CNc1nc2ccccc2[nH]1`: the growth was -56.6% (active).

For the compound `Cc1cc(C)c(C#N)c(Sc2nc(C)c([N+](=O)[O-])c(C)c2C#N)n1`, the growth is 66.2%.

As to `O=c1c2ccccc2c(=O)c2c1sc1c(=O)c3ccc(O)cc3c(=O)c12`, the growth is -30.6% (active).
